This passage reports composite z-score, z-score and composite Z-score results from PubChem BioAssay.

Test [1] deals with Human papillomavirus type 1a protein E7 (residues 44-93). The test can be described thus: HPV1a E7 fragment binders on microarrays, primary screen, biochemical, small-molecule microarray, residues 44-93, 635 nm fluorescence (AID 1108).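 Note: E7 fragment applied at 1 µg/mL in TBST for 1 h at 4 C; score combines spot fluorescence with its signal to noise ratio.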 The conditions noted are these: small-molecule microarray binding, fluorescence 635 nm; higher = more signal.
Test [2] can be described thus: modulators of HCV replicon luciferase signal, primary screen, HCV replication inhibitor project, Huh7 cells, luciferase reporter (AID 1109).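 Note: huh7 hepatoma cells harbouring a luciferase neomycin HCV replicon reporter; luciferase luminescence as measure of HCV replicon replication; test concentration not given here.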 The conditions noted are these: 48 h, higher = more signal.
The target of test [3] is Left-right determination factor 2 (Homo sapiens) (UniProt O00292). In words: LEFTY2 binders on small-molecule microarrays, primary screen, biochemical, small-molecule microarray, 635 nm fluorescence scan (AID 1110). The conditions noted are these: LEFTY2 binding, higher = more signal.
The target in test [4] is Calmodulin-1 (Homo sapiens) (UniProt P0DP23). The test can be described thus: CALM1 binders on microarrays, EGTA buffer, profiling panel, biochemical, small-molecule microarray, Cy5-labelled CALM1 (AID 1111).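 Note: labelled calmodulin applied in Tris saline Tween buffer holding calcium plus EGTA and DTT.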 The conditions noted are these: Cy5-CALM1 binding fluorescence, higher = more signal.
The target is the same in test [5]. The test can be described thus: calcium-bound CALM1 binders on microarrays, profiling panel, artefact control for SMM control-protein annotation, biochemical, small-molecule microarray, Cy5-labelled CALM1, plus calcium (AID 1112).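 Note: score merges spot fluorescence with signal to noise from triplicate slides.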 The conditions noted are these: Cy5-CALM1 binding fluorescence, higher = more signal.
Test [6] can be described thus: small-molecule microarray binders of probe aWnt5a, primary screen, biochemical, biotinylated probe, 635/667 nm fluorescence (AID 1113).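 Note: score merges 667 nm fluorescence intensity with signal-to-noise per printed feature.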 The conditions noted are these: higher = more signal.
Test [7] can be described thus: small-molecule microarray binders of probe aShh, primary screen, biochemical, biotinylated probe, 635/667 nm fluorescence (AID 1114).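 Note: probe is biotin-labelled aShh protein from a stem cell growth factor screen; measures binding of labelled protein to compounds printed on the slide; score merges feature fluorescence at 667 nm with signal-to-noise.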 The conditions noted are these: higher = more signal.
Test [8] can be described thus: small-molecule microarray binders of probe aNog, primary screen, biochemical, biotinylated probe, 635/667 nm fluorescence (AID 1115).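 Note: probe is biotinylated aNog protein used at 0.15 µg/mL for 1 h at 4 C; z-score combines 667 nm fluorescence of each spot with its signal to noise.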 The conditions noted are these: higher = more signal.
Test [9] addresses Torsin-1A-interacting protein 1 (Homo sapiens) (UniProt Q5JTV8). The test can be described thus: LAP1 binders from COS7 cell lysate, primary screen, small-molecule microarray, 635/667 nm fluorescence (AID 1116). The following applies: COS7-hLAP1 lysate binding, 635 nm fluorescence, higher = more signal.
The target of test [10] is Alpha-bungarotoxin (Bungarus multicinctus) (UniProt P60615). In words: alpha-bungarotoxin binders on microarray, profiling panel, artefact control for SMM control protein annotation, biochemical, small-molecule microarray, Alexa647 label, 635/667 nm fluorescence (AID 1117). The conditions noted are these: alpha-BTX-A647 binding fluorescence, higher = more signal.
Test [11] addresses Albumin (Bos taurus) (UniProt P02769). In words: bovine serum albumin binders on microarray, profiling panel, artefact control for SMM control protein annotation, biochemical, small-molecule microarray, Alexa647 label, 635/667 nm fluorescence (AID 1118).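 Note: score merges 667 nm emission intensity and signal-to-noise per printed compound spot.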 The conditions noted are these: BSA-A647 binding, fluorescence 635 nm, higher = more signal.
Test [12] can be described thus: small-molecule microarray binders of probe aXIP, primary screen, biochemical, NeuroSMM set, 635/667 nm fluorescence (AID 1119).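 Note: probe is the protein aXip251-270 applied at 1 µg/mL to compound-printed slides; binding of probe to printed compounds measured as 667 nm fluorescence plus signal to noise.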 The conditions noted are these: higher = more signal, called active from +8 up or from −8 down.
The nature of test [13]: small-molecule binders of probe aNOTCH3, primary screen, biochemical, small-molecule microarray, 635/667 nm fluorescence (AID 1120).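 Note: probe is a biotin-tagged antibody raised against NOTCH3 rather than NOTCH3 protein; score merges spot fluorescence near 667 nm with spot signal to noise.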 The following applies: higher = more signal.
Test [14] in a line: small-molecule binders of probe aNOTCH2, primary screen, biochemical, small-molecule microarray, 635/667 nm fluorescence (AID 1121).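 Note: score merges feature fluorescence read at 667 nm with its signal to noise.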 The conditions noted are these: higher = more signal.
Test [15] has as its target Carbonic anhydrase 2 (Homo sapiens) (UniProt P00918). In words: CAII small-molecule binders, profiling panel, biochemical, small-molecule microarray, Alexa647-labelled CAII (AID 1122). The conditions noted are these: CAII-A647 binding fluorescence, higher = more signal.
Test [16] is described as follows: COS7 lysate on small-molecule microarray, probe aHis, 635 nm (AID 1123).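 Note: z-score combines 667nm fluorescence intensity with signal-to-noise per printed compound spot.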 The following applies: COS7 cell lysate, fluorescence, higher = more signal.
Test [17] is described as follows: compound binding in COS7 lysate, probe aLAP1, primary screen, cell lysate, small-molecule microarray (AID 1124).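 Note: lysate comes from COS7 cells expressing LAP1 and is applied at 0.3 µg/mL; score merges spot fluorescence near 667 nm with signal-to-noise over triplicate slides.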 The conditions noted are these: probe aLAP1, fluorescence, higher = more signal.
Test [18] has as its system Sam68 (KHDRBS1). The test can be described thus: Sam68 small-molecule binders, primary screen, biochemical, small-molecule microarray, 635 nm fluorescence (AID 1125).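 Note: score merges 667 nm channel intensity with signal to noise over triplicate slides.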 The conditions noted are these: small-molecule microarray binding, higher = more signal.
Test [19] concerns Chordin-like protein 2 (CHRDL2). The test can be described thus: CHRDL2 small-molecule binders, primary screen, biochemical, small-molecule microarray, 635 nm fluorescence (AID 1126).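 Note: printed compound slides probed with Chrdl2 protein at 4 µg/mL for 1 h at 4 C; score merges 667 nm emission intensity with signal to noise over three replicate slides.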 The conditions noted are these: small-molecule microarray binding, fluorescence 635 nm; higher = more signal.
Test [20] addresses Concanavalin-A (Canavalia ensiformis) (UniProt P02866). The test can be described thus: ConA small-molecule binders, primary screen, artefact control for SMM control protein annotation, biochemical, small-molecule microarray, Alexa647 label, 635 nm (AID 1127).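 Note: z combines 667 nm emission intensity with signal-to-noise across three replicate slides.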 The following applies: ConA-A647 binding fluorescence, higher = more signal.

Calls of active or inactive are those of the source.

Chain of Alpha-bungarotoxin (Bungarus multicinctus) (P60615 whole entry, looked up): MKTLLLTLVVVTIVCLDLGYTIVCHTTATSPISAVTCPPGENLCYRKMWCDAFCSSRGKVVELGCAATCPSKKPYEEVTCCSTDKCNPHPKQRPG
Chain of Torsin-1A-interacting protein 1 (Homo sapiens) (Q5JTV8 whole entry, looked up): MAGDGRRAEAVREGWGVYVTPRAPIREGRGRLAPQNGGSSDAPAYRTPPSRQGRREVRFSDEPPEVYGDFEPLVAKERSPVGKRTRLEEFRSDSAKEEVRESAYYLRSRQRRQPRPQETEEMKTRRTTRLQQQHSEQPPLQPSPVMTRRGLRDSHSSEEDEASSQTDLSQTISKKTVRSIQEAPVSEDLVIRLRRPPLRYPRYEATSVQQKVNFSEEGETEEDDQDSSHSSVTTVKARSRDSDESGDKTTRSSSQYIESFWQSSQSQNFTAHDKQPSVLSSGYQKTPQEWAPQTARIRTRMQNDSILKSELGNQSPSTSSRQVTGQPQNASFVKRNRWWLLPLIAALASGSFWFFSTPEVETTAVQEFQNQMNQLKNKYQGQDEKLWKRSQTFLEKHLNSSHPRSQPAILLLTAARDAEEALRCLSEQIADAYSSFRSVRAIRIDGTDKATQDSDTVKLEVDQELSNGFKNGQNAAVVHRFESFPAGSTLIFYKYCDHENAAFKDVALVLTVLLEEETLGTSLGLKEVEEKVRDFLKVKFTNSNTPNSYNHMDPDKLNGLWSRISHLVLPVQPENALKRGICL
Chain of Concanavalin-A (Canavalia ensiformis) (P02866 whole entry, looked up): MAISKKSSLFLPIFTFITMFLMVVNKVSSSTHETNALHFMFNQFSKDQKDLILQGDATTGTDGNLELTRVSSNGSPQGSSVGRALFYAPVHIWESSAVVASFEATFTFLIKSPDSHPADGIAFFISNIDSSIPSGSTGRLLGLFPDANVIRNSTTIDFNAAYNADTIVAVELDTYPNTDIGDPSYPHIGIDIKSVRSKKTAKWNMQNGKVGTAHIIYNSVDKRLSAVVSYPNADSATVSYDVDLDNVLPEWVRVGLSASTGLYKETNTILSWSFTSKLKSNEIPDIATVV
Chain of Left-right determination factor 2 (Homo sapiens) (O00292 whole entry, looked up): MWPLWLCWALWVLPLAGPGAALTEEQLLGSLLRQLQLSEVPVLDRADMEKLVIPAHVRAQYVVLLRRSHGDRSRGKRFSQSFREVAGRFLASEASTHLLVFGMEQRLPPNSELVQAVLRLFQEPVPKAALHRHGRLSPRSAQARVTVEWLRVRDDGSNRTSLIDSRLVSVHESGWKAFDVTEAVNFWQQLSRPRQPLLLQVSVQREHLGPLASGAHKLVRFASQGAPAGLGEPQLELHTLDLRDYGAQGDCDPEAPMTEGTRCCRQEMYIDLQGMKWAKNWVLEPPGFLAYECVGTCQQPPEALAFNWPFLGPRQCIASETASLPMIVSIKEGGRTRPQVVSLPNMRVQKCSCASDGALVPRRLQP
Chain of Albumin (Bos taurus) (P02769 whole entry, looked up): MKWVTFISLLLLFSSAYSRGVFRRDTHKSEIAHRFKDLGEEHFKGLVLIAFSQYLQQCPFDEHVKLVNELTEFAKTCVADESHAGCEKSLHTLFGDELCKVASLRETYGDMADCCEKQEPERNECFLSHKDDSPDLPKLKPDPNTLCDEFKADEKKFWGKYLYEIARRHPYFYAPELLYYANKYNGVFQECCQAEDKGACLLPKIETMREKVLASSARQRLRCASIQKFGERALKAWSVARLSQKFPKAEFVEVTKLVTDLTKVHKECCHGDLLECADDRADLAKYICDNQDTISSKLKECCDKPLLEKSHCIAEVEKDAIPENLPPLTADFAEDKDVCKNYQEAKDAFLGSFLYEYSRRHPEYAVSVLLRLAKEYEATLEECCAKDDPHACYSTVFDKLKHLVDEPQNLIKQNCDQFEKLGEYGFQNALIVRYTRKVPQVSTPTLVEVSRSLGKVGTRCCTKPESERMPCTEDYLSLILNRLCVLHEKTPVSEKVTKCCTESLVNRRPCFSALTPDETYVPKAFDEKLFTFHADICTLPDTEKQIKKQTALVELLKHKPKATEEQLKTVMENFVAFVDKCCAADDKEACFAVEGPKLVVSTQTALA

`[N-]=[N+]=Nc1ccccc1[C@H]1OC(c2ccc(OCCCO)cc2)=N[C@@]1(Cc1ccccc1)C(=O)N1CCOCC1`: the composite z-score is 1.1 in test [1]; 0.103 in test [3]; 2.25 in [4]; 0.937 in test [5]; -0.0748 in test [6]; 0.886 in test [7]. Moreover, the composite z-score in [8] is 0.88; in test [9], 1.32; in [10] it was 1.73; in test [11], 1.05; in test [13], 0.223; in [14], 0.132. Further, the composite z-score in [15] came to 0.523; in test [16], 2.89; in test [17], 1.09; in test [18], 1.29; in [19] it was 0.311; in [20] it was 1.14. In test [2], this compound returned a z-score of -2.37. In addition, the composite Z-score in [12] was 1.39 (inactive).

Take `C=CCC(OC(C)=O)[C@@H]1[C@@H](N(Cc2cc3ccccc3o2)C(=O)Cc2ccc(OC)cc2)c2cc(OCCCO)ccc2N1C(=O)c1ccc2ccccc2c1` (stereo not given in full): the composite z-score in test [1] is 0.0806; in test [3], -0.0999; in test [4] it was -0.428; in test [5], 0.174; in test [6] it was -0.0754; in [7], 0.0062. The composite z-score in test [8] was -0.125; in [9] it was 0.0296; in test [10], -0.396; in test [11], 0.234; in test [13] it was -0.0485; in test [14] it was -0.0652. Further, the composite z-score in test [15] is 0.386; in [16], 0.13; in [17], 0.16; in [18] it was -0.427; in test [19] it was -0.257; in test [20], -0.439. In test [2], this compound showed a z-score of -0.359. Moreover, the composite Z-score in test [12] is 0.39 (inactive).

Turning to `CCCNC(=O)[C@@H]1c2ccccc2C(=O)N(Cc2ccccc2OC)[C@H]1c1ccc(CO)cc1`, the composite z-score is 1.46 in test [1]; 0.146 in [3]; 1.07 in test [4]; 0.485 in test [5]; -0.0512 in [6]; -0.173 in test [7]. The composite z-score is 0.57 in test [8]; 0.239 in test [9]; 1.25 in test [10]; 0.735 in test [11]; -0.0573 in [13]; -0.0966 in test [14]. In addition, the composite z-score in test [15] is 0.604; in [16], 1.83; in test [17], 0.614; in test [18] it was 1.1; in test [19] it was -0.0218; in test [20], 0.748. This compound showed a z-score in [2] of -1.12. Moreover, in test [12], the composite Z-score was -0.228 (inactive).

On to `CCCC[C@H]1C[C@@H]1[C@@H]1N(P(=O)(c2ccccc2)c2ccccc2)C[C@@](O)(c2ccccc2)CC12CC2`, for which the composite z-score was 0.713 in test [1]; -1.06 in test [3]; 1.96 in test [4]; 1.03 in [5]; 0.145 in [6]; 0.149 in test [7]. The composite z-score is -0.753 in test [8]; 0.727 in [9]; 0.217 in [10]; 0.951 in test [11]; 0.169 in test [13]; 0.0525 in test [14]. The composite z-score in test [15] is 0.374; in test [16], 2.28; in test [17], 0.473; in [18], 0.944; in test [19], -1.95; in test [20] it was 0.499. In addition, the z-score in test [2] was -2.71. In addition, in test [12], the composite Z-score is 0.863 (inactive).

In the case of `C=CC[C@]1(C(N)=O)N=C(c2ccc(OCCCO)cc2)O[C@H]1c1ccccc1`, the composite z-score in test [1] was -0.434; in [3], -0.524; in test [4] it was 0.27; in test [5], -0.665; in [6], -0.0685; in [7] it was 0.401. The composite z-score in test [8] was 0.041; in test [9] it was 1.59; in test [10] it was 0.947; in test [11] it was 0.34; in [13], -0.0284; in test [14] it was 0.102. In addition, the composite z-score was 0.779 in test [15]; 0.916 in test [16]; -0.137 in [17]; -0.188 in [18]; 0.204 in test [19]; 0.721 in [20]. The compound also registered a z-score in [2] of -0.31. The composite Z-score in test [12] was 0.15 (inactive).
